Results filed as inconclusive are left out. Activity calls are given as the source filed them. Calls follow the shape of the dose curve; as a rule, active = well fitted inhibition curve with a large enough effect; inconclusive = small, poorly fitted or top-dose-only effect; inactive = no such curve, though single readings can be large or run the other way.
Potency is read from the fitted curve at half-maximal effect.

The nature of the experiment: Acumen qHTS Assay for Inhibitors of the mTORC1 Signaling Pathway in MEF (Tsc2-/-, p53-/-) Cells: Hit Validation.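 Also: phospho-rpS6 Ser235/236 immunofluorescence normalized to propidium iodide cell count; nearly all actives have a fitted effect of over 65% in size.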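 As to activity change, negative = inhibition: cells exposed to compound for 24 hours; plate controls were DMSO for no effect and 7.5 nM rapamycin control for full effect.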 Conditions: Acumen imaging; activity change, negative = inhibition: at 37.3 µM (top of the series). (In qHTS, concentration-response curves come from the screen itself.)
`CCN(c1ccccc1)S(=O)(=O)c1ccc(NC(=O)c2nc(S(C)(=O)=O)ncc2Cl)cc1`: the Potency is 4.14 µM (active).

Turning to `CCOc1ccc(NC(=O)CSc2oc(-c3ccccc3)nc2S(=O)(=O)c2ccc(Cl)cc2)cc1`, the activity change, negative = inhibition was -112%.

Turning to `CCOc1ccc(CNC(=O)c2ccccc2NC(=O)c2nsc3ccccc23)cc1`, the activity change, negative = inhibition is -112%.

`CCc1ccc(OCC(=O)Nc2ccc3oc(-c4ccc(OC)cc4)nc3c2)cc1`: the activity change, negative = inhibition worked out at 7.33%.

`CC(=O)C1=C(c2ccc(Cl)c(Cl)c2)N(C(C)=O)n2cnnc2S1`: the Potency is 5.21 µM (active).

Regarding `Cc1ccc(S(=O)(=O)c2nc(-c3cccs3)oc2SCC(=O)Nc2cc(C)cc(C)c2)cc1`, the activity change, negative = inhibition was -132%.

For the compound `CCOc1ccc(N(Cc2ccccc2)C(=O)c2nc(S(C)(=O)=O)ncc2Cl)cc1`, the Potency was 2.93 µM (active).

Take `Cc1ccccc1NC(=O)c1sc2nc3c(cc2c1N)CCCC3`: the activity change, negative = inhibition was -21.3%.

On to `CCOc1ccc(NC(=O)c2sc3nc4c(cc3c2N)CCCCCC4)cc1`, for which the Potency is 9.27 µM (active).

With `COc1cc(Nc2nc(SCC(=O)c3ccc(Cl)c(Cl)c3)nc3ccccc23)cc(OC)c1`, the activity change, negative = inhibition was -51.7%.

For the compound `Cc1cc(C)cc(Nc2cc(C(=O)NCCCN(C)C3CCCCC3)c3ccccc3n2)c1`, the activity change, negative = inhibition is -88.5%.

For the compound `CCCCOC(=O)c1ccc(NC(=O)c2sc3nc(C)cc(C)c3c2N)cc1`, the activity change, negative = inhibition is -72%.

Turning to `Cc1ccc2occ(CC(=O)Nc3ccc(Cl)c(C(F)(F)F)c3)c2c1`, the activity change, negative = inhibition was -19.2%.

As to `COc1ccc(NC(=O)CSc2nc3ccccc3n2Cc2cccc(OC)c2)cc1`, the activity change, negative = inhibition is -5.71%.

Consider `CCOc1ccc(Nc2nc(N)c(C(=O)c3ccccc3Cl)s2)cc1`, for which the activity change, negative = inhibition was -95%.

Turning to `Fc1ccc(Nc2nc3nonc3nc2Nc2cccc(C(F)(F)F)c2)cc1`, the Potency is 1.85 µM (active).

As for `Oc1ccccc1Nc1nc(-c2ccccc2)c2cc(Cl)ccc2n1`, the activity change, negative = inhibition was -6.7%.

Consider `O=S(=O)(NCC(c1ccco1)N1CCN(c2ccc(F)cc2)CC1)c1ccccc1` (configuration not stated), for which the activity change, negative = inhibition was 12.9%.

`CCn1c2ccccc2c2cc(CN3CCN(Cc4ccc(Cl)cc4)CC3)ccc21`: the Potency is 14.7 µM (active).

Turning to `COc1ccc(Cn2c(C(=O)O)c(CNCc3ccc(SC)cc3)c3ccc(OC)cc32)cc1`, the activity change, negative = inhibition was -12.2%.

In the case of `CCS(=O)(=O)c1ccccc1C(=O)N(Cc1cccnc1)c1nc2cc(C)c(C)cc2s1`, the activity change, negative = inhibition is -10%.

Regarding `CCc1ccc(S(=O)(=O)N(C(=O)c2ccncc2)c2ccc3oc(C)c(C(=O)OC)c3c2)cc1`, the Potency was 11.7 µM (active).

Take `O=C(NCc1ccc(F)cc1)c1ccc2c(Cl)c3c(nc2c1)CCCC3`: the activity change, negative = inhibition amounted to 26.5%.

As for `COc1cccc(-c2nc(S(=O)(=O)c3ccc(Cl)cc3)c(NCc3ccccc3)o2)c1`, the activity change, negative = inhibition worked out at 29.5%.

Take `CCCCOCc1cc(CN2CCN(c3cccc(Cl)c3)CC2)c(O)c2ncccc12`: the Potency is 2.61 µM (active).

In the case of `COc1ccc(N(C)C(=O)c2cc(S(=O)(=O)N3CCc4ccccc43)cn2C)c(OC)c1`, the activity change, negative = inhibition is 18.7%.

In the case of `Cc1ccc(-c2nn(C)c(=O)c3ccccc23)cc1S(=O)(=O)NCCCN(C)C`, the activity change, negative = inhibition turned out to be 5.39%.

Take `CCc1ccc(S(=O)(=O)c2c(C(=O)c3ccc(C)c(C)c3)cnc3ccccc23)cc1`: the activity change, negative = inhibition came to 5.96%.

In the case of `COc1ccc(C)cc1NC(=O)CCNS(=O)(=O)c1cccc2nonc12`, the activity change, negative = inhibition was 5.15%.

`COc1ccc(CNC(=O)c2nc(S(=O)(=O)Cc3ccccc3)ncc2Cl)cc1`: the activity change, negative = inhibition is -99.8%.

As to `COCc1oc2ccc(NS(=O)(=O)c3ccc(C)cc3)cc2c1C(=O)OC`, the activity change, negative = inhibition was -61.3%.

With `CS(=O)(=O)c1ncc(Cl)c(C(=O)N(Cc2ccc(Cl)cc2)Cc2ccco2)n1`, the activity change, negative = inhibition is -102%.

As for `CC(C)S(=O)(=O)c1oc(-c2cccs2)nc1S(=O)(=O)c1ccc(F)cc1`, the Potency was 0.736 µM (active).

For the compound `CC(C)c1ccc(NS(=O)(=O)c2ccc3nc(-c4ccccc4)[nH]c3c2)cc1`, the activity change, negative = inhibition was -0.821%.

For `Cc1cc(NC(=O)c2ccco2)cc(-c2nc3cc(Cl)ccc3o2)c1O`, the activity change, negative = inhibition is -46.5%.

Turning to `CCCN(c1ccccc1CC)S(=O)(=O)c1ccc2c(c1)CC(C)N2C(=O)C1CC1` (configuration not stated), the Potency is 0.521 µM (active).

Take `COc1cc2c(cc1OC)n(CC(=O)c1ccc(F)cc1)c(=O)n1nc(CCn3nc(C)cc3C)nc21`: the activity change, negative = inhibition was -5.74%.

The record behind these values is PubChem BioAssay AID651784 (National Center for Advancing Translational Sciences (NCATS), 2012).
